# High-throughput results from PubChem.
# Pf growth 96h: P. falciparum growth inhibition at 96 hours; P. falciparum luciferase reporter growth, 96 h; Potency, µM (titrated, usually from 28.7 µM), inactives show at the top dose activity change, negative = inhibition, hits mostly inhibitors; 6.9% of 320,000 active; further: potency means the concentration at half of the fitted maximal effect; on the % scale 0 is the no-effect control and ±100 the full control effect
#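 Infected RBCs, 2% Hct / 0.05% parasitemia final; luciferase-reporter P. falciparum; cpd 96 h, 37 C, 5% CO2; luciferase detection reagent; luminescence.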
# Pf growth 48h: inhibits P. falciparum growth in the first generation, 48 h; P. falciparum luciferase growth in erythrocytes, 48 h; Potency, µM (doses to about 28.7 µM), for the others: at the highest dose activity change, negative = inhibition, most hits filed as inhibitors; 5.9% of 310,000 active; AID 504832; further: potency means the concentration at half of the fitted maximal effect; on the % scale 0 is the no-effect control and ±100 the full control effect
#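 Firefly luciferase activity from engineered P. falciparum reports growth; inhibitors lower the luminescent signal. Cultures contained 2% hematocrit erythrocytes at 0.1% final parasitemia.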
# Giardia FBPA inh: blocks Giardia fructose-bisphosphate aldolase activity. A8B2U2. 0.71% of 290,000 active. Potency, µM (series often up to 59.6 µM), without a hit: at the highest dose activity, negative = inhibition, usual class: inhibitors. purified Giardia FBPA; further: potency means the concentration at half of the fitted maximal effect; on the % scale 0 is the no-effect control and ±100 the full control effect; nearly all actives have a fitted effect of over 55% in size
# Target sequence (A8B2U2 whole entry, looked up): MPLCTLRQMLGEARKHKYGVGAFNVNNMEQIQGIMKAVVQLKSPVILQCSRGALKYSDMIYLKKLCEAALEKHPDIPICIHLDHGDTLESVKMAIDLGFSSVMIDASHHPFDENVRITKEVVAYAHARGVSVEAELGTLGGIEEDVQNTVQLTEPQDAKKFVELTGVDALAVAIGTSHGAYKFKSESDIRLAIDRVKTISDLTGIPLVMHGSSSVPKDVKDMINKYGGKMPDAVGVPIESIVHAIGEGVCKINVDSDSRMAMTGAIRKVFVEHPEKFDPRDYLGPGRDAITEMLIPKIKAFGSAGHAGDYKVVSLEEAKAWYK
#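 Giardia FBPA (40 nM reagent) was preincubated 10 min at RT with compound (up to 57.5 uM final), then substrate plus GAPDH/TPI/NAD/arsenate coupling system with diaphorase/resazurin was added; resorufin fluorescence (525/598 nm) was read after 20 min.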
# CHX counter: counter-screen for Shiga toxin inhibitors: cycloheximide protein synthesis inhibition; cell reporter, cycloheximide protein synthesis inhibition counterscreen; max response, %; 12% of 300,000 active; in the data active means max response mostly above about 13%, no sharp cut-off; inactive means mostly below about 14%; further: read at 38.3 µM for the half of the compounds with a filed dose; 0% is about no effect
# Shiga inhibitor: Shiga toxin inhibition; Vero cells, Shiga toxin protein synthesis inhibition reporter; inhibition, % at 38.7 µM; 9.2% of 290,000 active; in the data active means inhibition mostly above about 28%, no sharp cut-off; inactive means mostly below about 43%; further: 0% is about no effect
# NS1 inh: blocks influenza NS1 protein function; Potency, µM (titrated, usually from 46.1 µM), without a hit: at the highest dose activity, positive = more growth; 0.4% of 270,000 active; calls by dose curve; further: potency means the concentration at half of the fitted maximal effect; actives are rising curves; nearly all actives have a fitted effect of over 50% in size
#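 S. cerevisiae expressing influenza A NS1, grown in glucose, washed, then diluted 1:100 into pH 6.0 -URA galactose medium with 23 nl compound. Growth recovery read as OD600; NS1-free strain serves as control.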
# The depositor's hits bear a star; u = inconclusive; x = not tested or not shown; + = active, no number; ! = a repeat was not active; [ ] = another dose, or the depositor's remark. Compounds with a hit are over-represented: about 21% of the library has one in this group of screens. Unless noted, the call rests on the fitted dose curve; in most records, active means well fitted curve in the direction sought with a large enough effect; inconclusive means small, poorly fitted or top-dose-only effect, or another doubt; inactive means no such curve, though single readings can be large; an effect the other way counts as inactive or inconclusive.
SMILES,Pf growth 96h,Pf growth 48h,Giardia FBPA inh,CHX counter,Shiga inhibitor,NS1 inh
Cc1c(Nc2nc(-c3ccc(Cl)cc3)cs2)c(=O)n(-c2ccccc2)n1C,13µM*,0%,7%,-3,-11,21%
CCOc1cc(/C=N/NC(=O)c2ccc(NC(=O)C3CC3)cc2)ccc1O,-8%,u,x,-3,-26,-8%
Cc1ccc(C(C(=O)Nc2ccc(C(C)C)cc2)N(C)C(=O)c2ccc(=O)[nH]c2)cc1 (stereo unspecified),330%,u,1%,-6,-8,x
O=[N+]([O-])c1cccc(-n2nncc2-c2ccccc2)c1,-17%,19%,15%,-2,-8,-13%
CCCCc1nc2c(c3c1C[C@H](C)OC3)CN(C(=O)Nc1ccc(OC)cc1)CC2,x,x,1%[12.9 µM],x,x,x
COCCNc1nc(-c2ccccc2OC)nc2ccccc12,x,x,-4%,x,x,x
CCN1C(=O)/C(=C\c2nc3ccccc3c(=O)n2-c2ccccc2)c2ccccc21,-2%,10µM*,23%,-3,-11,-12%
C/C(=N/NS(=O)(=O)c1ccc(C)c(C)c1)c1c[nH]c2ccccc12,-3%,u,-1%,-1,-6,-10%
COc1ccccc1CN(Cc1nc2ccccc2c(=O)[nH]1)S(=O)(=O)c1ccc2ccccc2c1,-24%,5.9µM*,3%,7,6,10%
Cc1ccc(S(=O)(=O)Nc2ccc(-c3nc4cc(NS(=O)(=O)c5ccc(C)cc5)ccc4o3)cc2)cc1,4.1µM*,x,-10%,-2,-5,10%
COc1ccc(-c2cn(Cc3ccc(C(N)=O)cc3)c(-c3ccncc3)n2)cc1,92%,33%,x,x,x,x
CNC[C@H](Cc1ccccc1)NC[C@@H](Cc1cccc2ccccc12)NCCc1ccc(C)cc1,2.9µM*,2.6µM*,16%,-8,-16,3%
Cc1cccc(Cn2nc(-n3cccc3)c3c(C)cc(C)nc32)c1,u,0%,6%,9,23,x
O=C(O)C1=CC(O)[C@@H](O)C(O)C1 (stereo partly specified),x,x,1%,x,x,x
O=C(O)c1ccc(Oc2ccc(C(F)(F)F)cn2)cc1,16%,-4%,17%,15*,16,x
CCOc1ccc(NC(=O)c2ccccc2O)cc1,u,0%,4%,12*,11,-50%
CC(=O)N[C@@H](CCCNC(=N)N)C(=O)N[C@H](CC1CCCCC1)C(=O)N[C@@H]1CCC2SC[C@@H](C(=O)N[C@H](CCCNC(=N)N)C(=O)N[C@H](Cc3ccc(Cl)cc3)C(N)=O)N2C1=O (stereo partly specified),x,x,-1%,-5,-5,x
CCOC(=O)Cc1csc(NC(=O)c2ccc(F)cc2)n1,5%,2%,9%,7,8,-40%
COC(=O)c1ccc(N2CCN(c3ccccc3)CC2)c(NC(=O)C2CC2)c1,u,u,3%,-3,-4,24%
c1ccc(N2N=C(c3cccs3)CC2c2ccco2)cc1 (stereo unspecified),u,22%,-2%,6,27,18%
COc1ccccc1CN1CC(C(=O)NCCc2ccc(C)o2)CCC1=O (stereo unspecified),9.3µM*,-18%,x,13,-3,-10%
Cc1cc(C)c(OCCCCCn2ccnc2)c(C)c1,321%,13µM*,u,-3,-5,-13%
NC1=NCC(O)=C1c1nc2ccccc2[nH]1,10%,27%,-15%,1,14,x
CC(=O)Nc1ccc(NC(=O)COc2ccc(Cl)cc2Cl)cc1,-19%,-18%,-3%,26,39,3%
COc1ccc(CN(CCC(c2ccccc2)C2CCOC(C)(C)C2)C(C)=O)cc1 (stereo unspecified),-1%,13µM*,12%,-3,-8,-18%
SMILES,Pf growth 96h,Pf growth 48h,Giardia FBPA inh,CHX counter,Shiga inhibitor,NS1 inh
O=C(/C=C/c1cccc(C(F)(F)F)c1)NNC(=O)c1ccncc1,3%,-3%,x,x,x,x
COc1ccc(C(=S)N2CCCC2)cc1,1%,4%,-8%,4,23,12%
Cc1ccc(O)c(N=Nc2ccc(S(=O)(=O)N3CCOCC3)cc2)c1,u,5.2µM*,0%,8,15,3%
CCOC(=O)CNC(=O)CSc1nnc(-c2ccccc2)n1Cc1ccco1,12µM*,0%,-5%,8,-11,0%
Cc1ccc(C(=O)Nc2cccc(-c3cn4ccccc4n3)c2)cc1,13µM*,46%,-13%,41*,81*,-11%
COc1cc(O)c2c(=O)cc(-c3ccccc3)oc2c1,25%,56%,10%,11*,14,-1%
N/C(=N\OC(=O)c1ccccc1[N+](=O)[O-])c1ccccn1,173%,0%,-6%,12,26,x
